A number with no mark means an inactive call. Results filed as inconclusive are left out. Active and inactive are the calls of the source. Unless noted, calls follow the shape of the dose curve; as a rule, active = well fitted curve in either direction with a large enough effect (not every such curve was filed as active); inconclusive = small, poorly fitted or top-dose-only effect, or another doubt; inactive = flat fitted curve, though single readings scatter.
Legend:
[1] = biological target: Lysosomal acid glucosylceramidase (Homo sapiens) (UniProt P04062); experiment: Glucocerebrosidase-p2 (AID 348; in the data active = potency below about 10 µM; also: potency is read from the fitted curve at half-maximal effect); conditions: purified GBA, blue fluorogenic substrate, 40 min
Chain of Lysosomal acid glucosylceramidase (Homo sapiens) (P04062 whole entry, looked up): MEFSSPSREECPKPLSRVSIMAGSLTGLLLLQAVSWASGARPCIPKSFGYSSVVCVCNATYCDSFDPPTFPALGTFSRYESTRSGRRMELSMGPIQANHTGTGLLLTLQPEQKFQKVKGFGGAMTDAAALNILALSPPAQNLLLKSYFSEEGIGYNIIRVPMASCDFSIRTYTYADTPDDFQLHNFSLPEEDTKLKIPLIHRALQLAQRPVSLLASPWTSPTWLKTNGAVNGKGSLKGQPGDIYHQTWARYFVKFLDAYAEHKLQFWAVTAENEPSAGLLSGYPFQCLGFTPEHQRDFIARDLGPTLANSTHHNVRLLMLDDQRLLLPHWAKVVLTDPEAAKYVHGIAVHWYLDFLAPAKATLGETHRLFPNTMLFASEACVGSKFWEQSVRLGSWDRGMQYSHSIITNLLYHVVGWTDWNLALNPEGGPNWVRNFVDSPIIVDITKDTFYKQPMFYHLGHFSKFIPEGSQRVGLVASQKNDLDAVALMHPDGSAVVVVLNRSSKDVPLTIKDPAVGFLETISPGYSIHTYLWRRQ
How it was run: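 Normal human glucocerebrosidase (0.2 nM) with blue fluorogenic substrate (80 uM final) in citrate/phosphate pH 5.9 with 10mM sodium taurocholate, 0.01% tween-20; 40 min RT, NaOH/glycine stop; fluorescence Ex 365/Em 440; AC50 from a titration from 0.6 nM upwards.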

[2] = AP1 Signaling Pathway (AID 357); conditions: ME-180 AP-1-bla reporter, EGF-induced, beta-lactamase ratio, 5 h; at 7.69 µM (top of the series) unless noted; also: % is scaled to controls: 0 for no effect and ±100 for the full control effect
How it was run: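 ME-180 cells with beta-lactamase reporter under AP-1 response element, stimulated with EC50 EGF; compounds tested in titration series, 5 h at 37 °C. CCF4 substrate added 2.5 h at room temperature; 460/530 nm emission ratio gave %activity and AC50.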

[3] = biological target: Cytochrome P450 1A2 (Homo sapiens) (UniProt P05177); experiment: p450-cyp1a2 (AID 410; calls by dose curve; also: potency is read from the fitted curve at half-maximal effect;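 as to activity change, negative = inhibition: -100% = full effect of reference inhibitor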); conditions: recombinant CYP1A2, luciferin-ME demethylation, luminescence; series mostly up to 11.4 µM
Chain of Cytochrome P450 1A2 (Homo sapiens) (P05177 whole entry, looked up): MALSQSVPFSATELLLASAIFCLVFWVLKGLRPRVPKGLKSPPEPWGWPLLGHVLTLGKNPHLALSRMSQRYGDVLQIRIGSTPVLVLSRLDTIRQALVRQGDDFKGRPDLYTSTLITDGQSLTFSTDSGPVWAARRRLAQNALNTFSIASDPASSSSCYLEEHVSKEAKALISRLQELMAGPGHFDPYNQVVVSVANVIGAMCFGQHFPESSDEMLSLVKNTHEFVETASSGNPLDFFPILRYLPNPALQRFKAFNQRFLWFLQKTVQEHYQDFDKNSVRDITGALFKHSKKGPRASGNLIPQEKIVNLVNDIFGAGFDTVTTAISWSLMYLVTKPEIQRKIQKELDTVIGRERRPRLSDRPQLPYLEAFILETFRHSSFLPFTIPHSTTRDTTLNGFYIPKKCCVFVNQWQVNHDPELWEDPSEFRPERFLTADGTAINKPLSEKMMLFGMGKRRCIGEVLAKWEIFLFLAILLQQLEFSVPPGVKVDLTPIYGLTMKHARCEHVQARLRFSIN
How it was run: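 20nM CYP1A2, 100uM Luciferin-ME (=Km), 100mM KPO4; cpd 10 min RT; +NADPH regen, 60 min RT; stop/detect 20 min; luminescence. Normalized to furafylline 57 uM = full inhibition.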

[4] = NFAT Signaling Pathway (AID 444); conditions: Jurkat NFAT-bla M1, carbachol, beta-lactamase ratio, 5 h; at 7.69 µM (top of the series) unless noted;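 also: carbachol stimulus at about its EC50 of 1 µM final; % is scaled to controls: 0 for no effect and ±100 for the full control effect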
How it was run: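 Jurkat cells carrying an NFAT-driven β-lactamase reporter and co-transfected muscarinic M1 receptor were treated with compound plus carbachol (1 uM final, an EC50 level) for 5 h at 37 °C. CCF4 loading followed for 1 h at RT; 460/530 nm ratio gave %activity.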

[5] = Stat Signaling Pathway (AID 446); conditions: ME-180 (cervical carcinoma) SIE beta-lactamase reporter, IL-6 stimulated, 5 h; at 7.69 µM (top of the series) unless noted;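 also: ME-180 cervical cancer cells given 40 pM IL-6 alongside compound; SIE-controlled beta-lactamase reporter measured as 460/530 nm FRET emission ratio; % is scaled to controls: 0 for no effect and ±100 for the full control effect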
How it was run: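 Emission at 460 and 530 nm (excitation 405 nm) reports SIE-controlled beta-lactamase in ME-180 cells. Cells received compound with 40 pM IL-6 for 5 hrs at 37 C; data scaled between 300 pM IL-6 and 125 nM JAK-inhibitor controls.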

[6] = biological target: Glucocorticoid receptor (Homo sapiens) (UniProt P04150); experiment: GR-GFP Redistribution (AID 450;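 active = compounds whose dose series gives a full or clear partial fitted curve of increased nuclear translocation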; also: potency is read from the fitted curve at half-maximal effect); conditions: U2OS GR-GFP nuclear translocation, laser cytometry, 2 h
Chain of Glucocorticoid receptor (Homo sapiens) (P04150 whole entry, looked up, the tested form may be a part): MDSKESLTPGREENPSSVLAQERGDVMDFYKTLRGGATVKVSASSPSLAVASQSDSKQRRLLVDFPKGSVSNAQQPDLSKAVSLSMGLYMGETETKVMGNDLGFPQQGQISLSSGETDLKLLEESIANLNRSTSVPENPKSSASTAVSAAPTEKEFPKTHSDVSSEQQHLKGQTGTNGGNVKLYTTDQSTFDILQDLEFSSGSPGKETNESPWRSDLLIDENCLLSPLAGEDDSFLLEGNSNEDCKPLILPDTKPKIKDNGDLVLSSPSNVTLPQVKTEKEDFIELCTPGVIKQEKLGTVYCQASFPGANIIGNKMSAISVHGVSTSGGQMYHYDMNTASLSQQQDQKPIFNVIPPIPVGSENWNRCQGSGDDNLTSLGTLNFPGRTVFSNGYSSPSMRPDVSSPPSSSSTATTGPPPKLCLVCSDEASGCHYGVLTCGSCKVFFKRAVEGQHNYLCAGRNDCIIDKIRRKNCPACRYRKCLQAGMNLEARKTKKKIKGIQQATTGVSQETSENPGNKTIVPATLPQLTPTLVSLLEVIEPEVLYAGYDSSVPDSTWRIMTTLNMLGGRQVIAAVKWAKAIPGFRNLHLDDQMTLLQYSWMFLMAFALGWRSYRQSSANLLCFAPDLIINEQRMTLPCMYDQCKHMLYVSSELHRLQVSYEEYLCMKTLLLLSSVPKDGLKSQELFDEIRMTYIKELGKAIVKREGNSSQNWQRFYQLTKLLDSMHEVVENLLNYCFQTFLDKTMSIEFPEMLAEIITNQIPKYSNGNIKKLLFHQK

[7] = biological target: Glucocorticoid receptor (Homo sapiens) (UniProt P04150); experiment: GR-EFC Redistribution (AID 451; calls by dose curve; also: potency is read from the fitted curve at half-maximal effect); conditions: CHO-K1 GR-EFC translocation, beta-gal luminescence, 2 h
How it was run: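 CHO-K1 cells stably expressing nuclear-localized β-gal enzyme acceptor and GR fused C-terminally to the enzyme donor fragment; ligand-driven nuclear translocation restores β-gal by complementation. Compounds titrated up to 46 uM final, 2 h at 37 °C; luminescence read.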

[8] = biological target: 3',5'-cyclic-AMP phosphodiesterase 4B (Homo sapiens) (UniProt Q07343); experiment: qHTS Assay for Inhibitors of PDE-IV (AID 607; active = well fitted activation curve with a large enough effect in the main read-out, with a control signal flat, not every such curve was filed as active; also: % of control where 0% means no effect); conditions: HEK293 ACTOne CNG channel cells, membrane potential fluorescence; series mostly up to 22.9 µM
Chain of 3',5'-cyclic-AMP phosphodiesterase 4B (Homo sapiens) (Q07343 whole entry, looked up): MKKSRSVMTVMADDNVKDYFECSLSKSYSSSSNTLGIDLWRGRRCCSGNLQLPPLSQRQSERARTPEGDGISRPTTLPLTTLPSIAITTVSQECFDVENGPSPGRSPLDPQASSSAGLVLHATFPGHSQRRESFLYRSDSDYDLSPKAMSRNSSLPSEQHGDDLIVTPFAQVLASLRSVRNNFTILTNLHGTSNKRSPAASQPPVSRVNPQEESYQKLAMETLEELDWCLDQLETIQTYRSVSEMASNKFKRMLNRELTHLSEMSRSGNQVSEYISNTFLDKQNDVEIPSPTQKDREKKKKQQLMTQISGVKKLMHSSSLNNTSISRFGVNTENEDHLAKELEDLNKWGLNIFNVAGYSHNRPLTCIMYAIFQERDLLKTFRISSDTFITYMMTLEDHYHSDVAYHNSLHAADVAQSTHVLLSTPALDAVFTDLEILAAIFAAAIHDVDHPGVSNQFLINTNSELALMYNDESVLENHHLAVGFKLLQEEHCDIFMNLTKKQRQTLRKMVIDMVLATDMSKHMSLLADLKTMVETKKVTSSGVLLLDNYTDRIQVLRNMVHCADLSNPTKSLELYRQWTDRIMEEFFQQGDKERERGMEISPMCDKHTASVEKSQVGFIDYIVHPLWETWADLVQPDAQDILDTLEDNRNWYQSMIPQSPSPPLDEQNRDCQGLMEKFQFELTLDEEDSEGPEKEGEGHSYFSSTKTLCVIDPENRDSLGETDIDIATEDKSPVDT
How it was run: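 The readout is membrane depolarisation from a cAMP-sensing CNG channel, detected with a potential dye at ex 535/em 590. Cells were HEK293-derived (endogenous PDE-IV) at 1000 cells/well, titrated up to 22.9 uM final.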

[9] = biological target: Cytochrome P450 2C9 (Homo sapiens) (UniProt P11712); experiment: qHTS Assay for Inhibitors and Substrates of Cytochrome P450 2C9 (AID 883; active = well fitted curve in the direction sought with a large enough effect; an effect the other way counts as inactive or inconclusive; also: nearly all actives have a fitted effect of over 60% in size; also: potency is read from the fitted curve at half-maximal effect; as to activity change, negative = inhibition: % is scaled to controls: 0 for no effect and ±100 for the full control effect); conditions: recombinant CYP2C9, luciferin-H luminescence, 60 min; series mostly up to 11.4 µM
Chain of Cytochrome P450 2C9 (Homo sapiens) (P11712 whole entry, looked up): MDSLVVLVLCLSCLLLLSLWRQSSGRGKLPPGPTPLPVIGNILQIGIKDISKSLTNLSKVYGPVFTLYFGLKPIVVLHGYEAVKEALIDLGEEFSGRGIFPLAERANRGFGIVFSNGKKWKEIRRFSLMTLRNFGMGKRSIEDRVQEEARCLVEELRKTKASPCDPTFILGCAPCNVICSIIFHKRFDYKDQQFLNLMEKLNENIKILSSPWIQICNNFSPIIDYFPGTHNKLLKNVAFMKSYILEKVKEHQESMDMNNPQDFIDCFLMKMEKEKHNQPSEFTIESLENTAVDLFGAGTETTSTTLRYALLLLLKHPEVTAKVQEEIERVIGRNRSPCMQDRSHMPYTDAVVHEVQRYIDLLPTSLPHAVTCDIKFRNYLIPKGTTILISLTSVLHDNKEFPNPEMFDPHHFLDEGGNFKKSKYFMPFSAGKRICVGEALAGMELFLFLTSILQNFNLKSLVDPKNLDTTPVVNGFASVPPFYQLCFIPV
How it was run: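 A luminogenic readout tracked human CYP2C9 (10nM) converting deoxyluciferin (100uM, at KM) in 25mM KPO4 during 60 min at 37C with regenerated NADPH. Values normalized to 57uM sulphaphenazole as complete inhibition.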

[10] = biological target: Cytochrome P450 3A4 (Homo sapiens) (UniProt P08684); experiment: qHTS Assay for Inhibitors and Substrates of Cytochrome P450 3A4 (AID 884; active = well fitted curve in the direction sought with a large enough effect; an effect the other way counts as inactive or inconclusive; also: potency is read from the fitted curve at half-maximal effect; nearly all actives have a fitted effect of over 50% in size); conditions: recombinant CYP3A4, Luciferin-PPXE luminescence; series mostly up to 57.1 µM
Chain of Cytochrome P450 3A4 (Homo sapiens) (P08684 whole entry, looked up): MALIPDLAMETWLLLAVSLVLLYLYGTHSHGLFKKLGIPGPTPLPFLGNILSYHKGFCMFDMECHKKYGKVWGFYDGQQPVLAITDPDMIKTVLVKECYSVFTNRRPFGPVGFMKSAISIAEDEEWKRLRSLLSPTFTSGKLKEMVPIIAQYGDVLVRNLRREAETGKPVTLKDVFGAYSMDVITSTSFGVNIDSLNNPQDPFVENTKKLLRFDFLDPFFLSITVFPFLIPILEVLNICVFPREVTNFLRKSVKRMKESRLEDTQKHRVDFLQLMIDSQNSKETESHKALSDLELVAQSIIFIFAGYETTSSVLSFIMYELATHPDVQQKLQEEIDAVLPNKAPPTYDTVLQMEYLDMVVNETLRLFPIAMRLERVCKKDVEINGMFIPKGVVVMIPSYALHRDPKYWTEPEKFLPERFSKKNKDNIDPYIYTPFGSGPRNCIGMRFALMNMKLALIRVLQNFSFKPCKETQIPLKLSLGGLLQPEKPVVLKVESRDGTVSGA
How it was run: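 Luminescent readout of luciferin produced by CYP3A4 (20 nM) dealkylation of Luciferin-PPXE, 25 uM (its KM). NADPH-driven reaction ran 60 min at RT after 10 min compound preincubation; data scaled to 57 uM ketoconazole as 100% inhibition.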

[11] = biological target: Cytochrome P450 3A4 (Homo sapiens) (UniProt P08684); experiment: qHTS Assay for Activators of Cytochrome P450 3A4 (AID 885; active = well fitted curve in the direction sought with a large enough effect; an effect the other way counts as inactive or inconclusive; also: nearly all actives have a fitted effect of over 65% in size); conditions: recombinant CYP3A4, Luciferin-PPXE luminescence, 60 min; series mostly up to 11.4 µM
How it was run: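 Activators are scored by enhanced luminescence from CYP3A4 conversion of luciferin-PPXE (25uM, equal to KM) to luciferin, after 60 min at RT with an NADPH-regenerating system.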

[12] = biological target: Cytochrome P450 2D6 (Homo sapiens) (UniProt P10635); experiment: qHTS Assay for Inhibitors and Substrates of Cytochrome P450 2D6 (AID 891; active = well fitted curve in the direction sought with a large enough effect; an effect the other way counts as inactive or inconclusive; also: nearly all actives have a fitted effect of over 60% in size; also: potency is read from the fitted curve at half-maximal effect); conditions: recombinant CYP2D6, luciferin-ME EGE luminescence; series mostly up to 11.4 µM
Chain of Cytochrome P450 2D6 (Homo sapiens) (P10635 whole entry, looked up): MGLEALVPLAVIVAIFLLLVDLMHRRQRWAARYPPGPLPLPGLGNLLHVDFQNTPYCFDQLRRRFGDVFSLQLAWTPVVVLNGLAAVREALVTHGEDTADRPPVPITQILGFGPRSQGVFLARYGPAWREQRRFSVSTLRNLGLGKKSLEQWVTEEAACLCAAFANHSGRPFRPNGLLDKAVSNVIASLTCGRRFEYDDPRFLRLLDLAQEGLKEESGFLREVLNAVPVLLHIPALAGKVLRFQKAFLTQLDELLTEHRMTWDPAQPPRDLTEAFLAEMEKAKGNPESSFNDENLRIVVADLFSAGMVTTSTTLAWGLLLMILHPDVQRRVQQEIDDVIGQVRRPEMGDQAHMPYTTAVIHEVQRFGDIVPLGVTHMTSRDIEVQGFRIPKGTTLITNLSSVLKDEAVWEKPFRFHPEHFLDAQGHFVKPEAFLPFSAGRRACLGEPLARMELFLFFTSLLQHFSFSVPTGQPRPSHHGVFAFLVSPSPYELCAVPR
How it was run: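 Luminescent read-out of luciferin formed by 5 nM human CYP2D6 demethylating 30 uM Luciferin-ME EGE (Km level) over 60 min at room temperature after NADPH regeneration addition. Data normalized to full inhibition by 1.43 uM quinidine.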

[13] = biological target: Cytochrome P450 2C19 (Homo sapiens) (UniProt P33261); experiment: qHTS Assay for Inhibitors and Substrates of Cytochrome P450 2C19 (AID 899; active = well fitted curve in the direction sought with a large enough effect; an effect the other way counts as inactive or inconclusive; also: % is scaled to controls: 0 for no effect and ±100 for the full control effect; nearly all actives have a fitted effect of over 60% in size); conditions: recombinant CYP2C19, luciferin-H EGE luminescence; series mostly up to 11.4 µM
Chain of Cytochrome P450 2C19 (Homo sapiens) (P33261 whole entry, looked up): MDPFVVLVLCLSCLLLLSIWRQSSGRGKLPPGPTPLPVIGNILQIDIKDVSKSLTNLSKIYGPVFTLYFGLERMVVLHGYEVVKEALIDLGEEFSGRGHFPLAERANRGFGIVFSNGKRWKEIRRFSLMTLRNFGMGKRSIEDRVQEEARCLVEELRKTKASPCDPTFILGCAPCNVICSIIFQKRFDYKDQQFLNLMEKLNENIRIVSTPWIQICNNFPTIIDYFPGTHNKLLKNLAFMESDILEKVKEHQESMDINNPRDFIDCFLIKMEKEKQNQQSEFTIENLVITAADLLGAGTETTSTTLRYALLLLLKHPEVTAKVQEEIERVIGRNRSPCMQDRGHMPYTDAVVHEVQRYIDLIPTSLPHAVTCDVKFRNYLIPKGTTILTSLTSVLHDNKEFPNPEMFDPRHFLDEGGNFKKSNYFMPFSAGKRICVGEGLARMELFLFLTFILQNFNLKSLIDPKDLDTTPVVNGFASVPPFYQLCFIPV
How it was run: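 NADPH-dependent conversion of Luciferin-H EGE (10uM, at KM) by 5nM enzyme in 50mM KPO4, 60 min at 37C following 10 min compound preincubation. Stopped with luciferin detection buffer; luminescence read after 20 min.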

Row | Structure (SMILES) | Potency [1] [µM] | activity change, negative = inhibition [2] [%] | Potency [3] | activity change, negative = inhibition [4] [%] | activity, negative = inhibition [5] [%] | Potency [6] [µM] | Potency [7] [µM] | Potency [8] | Potency [9] | activity change, negative = inhibition [3] | Potency [10] | Potency [11] | Potency [12] | Potency [13]
1 | O=C(O)c1c[nH]c2c(ccc3[nH]cc(C(=O)O)c(=O)c32)c1=O | > 11.4 | -0.603 | 5.01 µM (active) | 8.43 | 13.7 | > 46 | > 9.22 | inactive | – | – | – | – | – | –
2 | O=C(O)c1cc(C(=O)C(=O)c2cc(C(=O)O)c(O)c3ccccc23)c2ccccc2c1O | > 11.4 | 22.7 | inactive | 10.6 | 0.955 | > 46 | > 9.22 | – | 0.316 µM (active) | – | – | – | – | –
3 | CN(CC(=O)O)CC(=O)O | > 11.4 | -6.97 | – | 11.1 | 2.4 | > 46 | > 9.22 | inactive | – | -5.9% [at 2.29 µM] | – | – | – | –
4 | Cc1cc(C)c(O)c(Cc2cccc(Cc3cc(C)cc(C)c3O)c2O)c1 | > 11.4 | 0.471 | – | 11.9 | 2.38 | > 46 | > 9.22 | inactive | – | -14.7% [at 2.29 µM] | – | – | – | –
5 | C/C(=N/Nc1ccc2ccccc2n1)c1ccccc1O | > 11.4 | 5.21 | 1.58 µM (active) | 2.32 | 7.92 | > 46 | > 9.22 | inactive | – | – | 3.16 µM (active) | inactive | 0.794 µM (active) | –
6 | Nc1ncnc2nc[nH]c12.Nc1ncnc2nc[nH]c12.[Cl][Pt]([Cl])([Cl])[Cl] | > 11.4 | -1.02 | – | 4.22 | -3.14 | > 46 | > 9.22 | inactive | inactive | 13.2% [at 2.29 µM] | – | – | inactive | inactive
7 | Cc1ccc(C(N)=Nc2ccccc2)cc1 | > 11.4 | 18.3 | inactive | -2.23 | -4.47 | > 46 | > 9.22 | inactive | – | – | – | – | 3.16 µM (active) | –
8 | O=C1C[C@H]2C(=O)[C@@H]1[C@@H](C(=O)O)[C@H]2C(=O)O | > 11.4 | 5.27 | inactive | 7.84 | -5.86 | > 46 | > 9.22 | inactive | – | – | – | – | – | –
9 | O=C(O)CC12C[C@H]3C[C@@H](CC(O)(C3)C1)C2 | > 11.4 | 9.34 | inactive | -2.52 | -1.43 | > 46 | > 9.22 | inactive | – | – | – | – | – | –
10 | Nc1cc2c(nc3c4ccccc4c(N)cc3[n+]2-c2cccc3ccccc23)c2ccccc12 (tested in a mixture with another compound) | > 11.4 | 11.3 | 1.26 µM (active) | 8.58 | 6.04 | > 46 | > 9.22 | inactive | – | – | – | – | 1.58 µM (active) | –
11 | COc1ccc(/C=C(\C#N)C(N)=O)cc1OC | > 11.4 | -5.77 | 3.16 µM (active) | 11.6 | -2.19 | > 46 | > 9.22 | inactive | – | – | – | – | – | –
12 | O=C(O)Cc1cccnc1 | > 11.4 | 8.81 | inactive | 15.8 | 3.03 | > 46 | > 9.22 | inactive | – | – | – | – | – | –
13 | O=C1c2ccccc2-c2ccc(NC(=O)[C@H]3CCCC[C@@H]3C(=O)O)cc21 | > 11.4 | 9.83 | 1 µM (active) | 13.7 | 1.55 | > 46 | > 9.22 | inactive | – | – | – | – | – | –
14 | N=C(N)SCCc1ccncc1 | > 11.4 | 3.09 | – | -0.295 | 3.81 | > 46 | > 9.22 | inactive | – | -17.8% [at 2.29 µM] | – | – | – | –
15 | CCC(=O)Nc1ncnc2ncn(C(=O)CC)c12 | > 11.4 | 8.41 | inactive | 1.71 | 1.38 | > 46 | > 9.22 | inactive | – | – | – | – | – | –
16 | Cc1cc(Cc2cc(C)c(N)cc2N)c(N)cc1N | > 11.4 | -4.79 | 2 µM (active) | -1.81 | 1.49 | > 46 | > 9.22 | inactive | – | – | – | – | – | –
